PD-1 reversal – activators reversing PD-1 mediated T-cell inhibition, primary screen, luminescence, primary human CD4 T cells, PD-L1 beads | AID 2316, 2010 | activation, % (concentration not given with the values) | CellTiter-Glo 96 h | 29,000 tested, under 10 active; call rule not given here;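 note: 0% = median vehicle wells and 100% = positive control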
NOMO-1 viab – NOMO-1 AML cell viability reduction, primary screen, STK33 inhibitor project, CellTiter-Glo luminescence | NOMO-1 AML viability, 72 h | inhibition, % (test concentration not listed) | hit rate 7.5% among 37,000 | AID 2330, 2010; in the data active = inhibition above about 80%; inconclusive = no clear call, values can overlap the other calls
U2OS ROS induce – ROS inducers in U2OS cancer cells, primary screen, cell-based, H2DCF-DA fluorescence; U2OS ROS induction; hit rate 2% among 46,000; ROS induction (% of piperlongumine), % at 10 µM; in the data active = ROS induction above about 79%, passing the limit was not always enough; inconclusive = no clear call, values can overlap the other calls;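 note: 0% = DMSO vehicle median and 100% = reference compound median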
An asterisk follows results filed as active; ? = inconclusive; . = no result given. Shown is part of a subset that was picked to be rich in hits.

SMILES | PD-1 reversal | NOMO-1 viab | U2OS ROS induce
CCOc1ccc(Nc2nc(C3(C)CC4(CC(C)(C)OC4=O)C(=O)O3)cs2)cc1 (centres undefined) | . | . | -7
C=C(C)C(=O)O[C@@H]1C2=C(C)C(=O)OC2(O)CC23OC2CC[C@H](C)[C@@]13C (some centres undefined) | 0 | 23 | 6
Cc1ccc2ccc(C(Nc3ccccn3)c3ccc(C(C)C)cc3)c(O)c2n1 (centres undefined) | -14 | 108* | 24
C[C@@H]1CN([C@@H](C)CO)C(=O)c2cccc(NC(=O)Nc3ccc(C(F)(F)F)cc3)c2O[C@H]1CN(C)Cc1ccc(Oc2ccccc2)cc1 | . | ? | 19
COc1ccc(NC(=O)Nc2ccc3c(c2)CC(=O)N([C@H](C)CO)C[C@@H](C)[C@@H](CN(C)S(=O)(=O)c2ccc(Cl)cc2)O3)cc1 | 0 | 4 | 1
COC(=O)Cc1nc(-c2ccc(F)cc2)sc1C | . | . | -6
Cc1onc(-c2ccccc2)c1-c1ccnn1C(=O)c1ccc(Cl)cc1 | . | . | -16
C[C@@H]1CCCCO[C@H](CN(C)Cc2ccncc2)[C@@H](C)CN([C@H](C)CO)C(=O)c2cc(NS(=O)(=O)c3ccc(F)cc3)ccc2O1 | . | 11 | -7
C[C@@H]1CN([C@@H](C)CO)C(=O)c2cc(NC(=O)Nc3ccc4c(c3)OCO4)ccc2O[C@H]1CN(C)Cc1ccc(C(=O)O)cc1 | 0 | 20 | -10
C[C@@H]1CN([C@H](C)CO)C(=O)c2cc(NS(=O)(=O)c3ccc(F)cc3)ccc2O[C@H]1CN(C)Cc1ccc(C(=O)Nc2ccccc2N)cc1 | -2 | 58 | -6
N/C(=N\O)C(=O)Nc1ccccc1 | . | . | -2
O=C1CSCC(=O)N1c1cccnc1 | 0 | -2 | 26
NC(=O)NC1C(=O)c2ccccc2OC1c1ccccc1 (centres undefined) | -5 | 114* | 1
CCCNC(=O)C(C)n1c2ccccc2c2cnn(C)c(=O)c21 (centres undefined) | . | . | 19
O=S(=O)(Nc1ccncc1)c1ccc2ccccc2c1 | . | . | 1
Cc1noc(C)c1NC(=O)N(C)C[C@H]1Oc2ccc(NC(=O)Nc3ccc(F)cc3)cc2C(=O)N([C@@H](C)CO)C[C@@H]1C | 1 | 28 | -6
C[C@@H]1CN([C@H](C)CO)C(=O)Cc2cc(NC(=O)CCN3CCOCC3)ccc2O[C@@H]1CN(C)Cc1ccc(Oc2ccccc2)cc1 | 0 | 11 | 87*
CNC(=O)c1ccc2nc(N)sc2c1 | 0 | 40 | -7
COc1ccc(N2CCc3c(C)c(C#N)c4nc5ccccc5n4c32)cc1 | -1 | 114* | 68
C[C@H]1CN([C@@H](C)CO)C(=O)c2cc(NS(=O)(=O)c3ccc(F)cc3)ccc2O[C@@H]1CN(C)Cc1ccc(C(=O)Nc2ccccc2N)cc1 | 0 | 7 | 12
O=C1CC(N2C(=O)C3CC=CCC3C2=O)C2COC1O2 (centres undefined) | . | . | 91*
C[C@H]1CN([C@@H](C)CO)C(=O)c2cc(NS(=O)(=O)c3ccccc3)ccc2O[C@H]1CN(C)Cc1ccc(C(F)(F)F)cc1 | -2 | 33 | 5
Cc1ccc(S(=O)(=O)N[C@@H](Cc2ccccc2)C(=O)CCl)cc1 | . | 120* | 79*
C[C@H](CO)N1C[C@H](C)[C@@H](CN(C)Cc2ccncc2)Oc2ccc(NC(=O)Cc3cn(C)c4ccccc34)cc2C1=O | -2 | 92* | ?
CNC(=O)c1cccc(NC(=S)NC)c1 | . | . | -12
SMILES | PD-1 reversal | NOMO-1 viab | U2OS ROS induce
CCOC(=O)CC1=NN(c2ccccc2)C(=O)/C1=C\c1cc(OC)c(OC)cc1OC | 0 | 44 | 1
COc1ccc([N+](=O)[O-])cc1NC(=O)C(C)N(c1ccc(C)cc1)S(C)(=O)=O (centres undefined) | 0 | 112* | -4
C[C@@H]1CN([C@@H](C)CO)C(=O)c2cccc(NC(=O)c3ccc(-c4nccs4)cc3)c2O[C@H]1CN(C)Cc1ccc(Oc2ccccc2)cc1 | -1 | 111* | 54
COc1ccc(NC(=O)Nc2ccc3c(c2)CC(=O)N([C@@H](C)CO)C[C@H](C)[C@@H](CN(C)Cc2ccc(-c4ccccc4)cc2)O3)cc1 | . | 13 | 56
O=C(C1CCCN(Cc2cccc(Cl)c2)C1)N1CCCCCC1 (centres undefined) | . | . | 2
C[C@H](CO)N1C[C@H](C)[C@@H](CN(C)Cc2ccc3c(c2)OCO3)Oc2ccc(NC(=O)Cc3cn(C)c4ccccc34)cc2C1=O | -3 | 52 | 117*
OCc1ccccc1CN1CCCCC1 | . | . | -11
COc1ccc(C2CC(=O)c3cnc(N)nc3C2)cc1OC (centres undefined) | . | . | 60
O=C(CSc1ccc(-c2cccnc2)nn1)c1ccc(F)cc1 | . | . | 4
CC1CCCCN1C(=O)c1cccs1 (centres undefined) | . | . | -10
C[C@@H]1CN([C@@H](C)CO)C(=O)c2cc(NC(=O)Cc3cn(C)c4ccccc34)ccc2O[C@H]1CN(C)Cc1ccc(-c2ccccc2)cc1 | 0 | 26 | 6
C[C@@H]1CN([C@@H](C)CO)C(=O)c2cc(NC(=O)Cc3cn(C)c4ccccc34)ccc2O[C@@H]1CN(C)Cc1ccc(-c2ccccc2)cc1 | . | 113* | 18
CSc1ccc(S(=O)(=O)NCc2ccccn2)cc1 | -1 | 13 | -7
O=C(CCCCc1cccs1)Nc1ccccc1F | . | . | 3
CC(C)NC(=O)Nc1ccc2c(c1)CC(=O)N([C@H](C)CO)C[C@H](C)[C@H](CN(C)Cc1ccc(-c3ccccc3)cc1)O2 | -2 | 42 | 21
C[C@@H]1CN([C@@H](C)CO)C(=O)c2cc(NC(=O)c3ccncc3)ccc2O[C@H]1CN(C)Cc1ccc(-c2ccccc2)cc1 | -1 | 29 | 6
C[C@@H]1CN([C@@H](C)CO)C(=O)c2cc(NS(=O)(=O)c3ccccc3)ccc2O[C@H]1CN(C)Cc1ccc(-c2ccccc2)cc1 | 0 | 49 | 56
Cc1nc2ccccc2c(=O)n1/N=C/c1ccc(Cl)c(Cl)c1 | . | . | -10
CNC(=O)CN(c1cc([N+](=O)[O-])ccc1OC)S(C)(=O)=O | -1 | 1 | -9
C[C@H]1CN([C@@H](C)CO)C(=O)c2cccc(NC(=O)C3CCCCC3)c2O[C@@H]1CN(C)Cc1ccc(Oc2ccccc2)cc1 | . | 86* | 50
Cc1cc(Cl)ccc1OCC(=O)Nc1sc2c(c1C#N)CCC2 | . | . | -17
CCn1c(C(=O)N2CCCC(C(=O)NC(C)c3ccc4c(c3)OCCO4)C2)cc2sccc21 (centres undefined) | . | . | -6
O=C(CSc1nc2c(sc3ccccc32)c(=O)n1CC1CCCO1)c1ccccc1 (centres undefined) | . | . | 112*
COc1ccc(CN(C)C[C@H]2Oc3ccc(NS(=O)(=O)c4ccc(Cl)cc4)cc3C(=O)N([C@H](C)CO)C[C@@H]2C)cc1 | . | 32 | 147*
COc1ccc(NC(=O)N(C)C[C@H]2Oc3ccc(NC(=O)Cc4ccccc4)cc3CC(=O)N([C@@H](C)CO)C[C@@H]2C)cc1 | . | 1 | 100*
Cc1ccc(S(=O)(=O)Nc2cccc3cccnc23)c([N+](=O)[O-])c1 | -15 | 121* | -8
C[C@@H]1CN([C@@H](C)CO)C(=O)c2cc(NC(=O)Nc3ccc4c(c3)OCO4)ccc2O[C@H]1CN(C)Cc1ccc(C(F)(F)F)cc1 | 0 | 93* | 6
COc1ccc(NC(=O)C(C)N(c2ccc(C)cc2)S(C)(=O)=O)c(OC)c1 (centres undefined) | 1 | 7 | 5
CC1CCN(S(=O)(=O)c2ccc(NC(=O)c3ccc(C(C)(C)C)cc3)cc2)CC1 | 0 | 114* | 36

High-throughput results (PubChem BioAssay)
